The values that follow come from PMC7862700, “An all-to-all approach to the identification of sequence-specific readers for epigenetic DNA modifications on cytosine”.

What all share (assay): DAPPL (digital affinity profiling via proximity ligation, sequencing); 10 mM Tris-HCl pH 7.5, 50 mM NaCl, 1 mM DTT, 4% glycerol, room temperature, 30 min; GST-TFs on glutathione beads, 16-mer random dsDNA library, 0.1% formaldehyde crosslink after washing; high values mean tight binding
Holding throughout (settings): protein: recombinant; tags: N-terminal GST; dsDNA, one strand shown

One assay concerns the target T1, FLI1 (Homo sapiens, UniProt Q01543 1-452).
T1 sequence: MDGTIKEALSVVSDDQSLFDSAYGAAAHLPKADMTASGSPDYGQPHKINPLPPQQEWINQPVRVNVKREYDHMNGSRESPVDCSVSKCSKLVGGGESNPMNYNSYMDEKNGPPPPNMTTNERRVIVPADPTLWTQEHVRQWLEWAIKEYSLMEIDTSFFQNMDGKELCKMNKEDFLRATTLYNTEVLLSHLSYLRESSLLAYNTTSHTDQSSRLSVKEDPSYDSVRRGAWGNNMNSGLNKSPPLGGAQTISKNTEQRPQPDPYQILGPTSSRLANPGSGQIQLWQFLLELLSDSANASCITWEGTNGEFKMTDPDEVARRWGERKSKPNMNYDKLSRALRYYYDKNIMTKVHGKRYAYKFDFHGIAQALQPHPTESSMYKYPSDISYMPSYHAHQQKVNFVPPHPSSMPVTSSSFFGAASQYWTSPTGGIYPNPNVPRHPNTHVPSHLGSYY
The method in brief: (§1)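 Sequencing on an Illumina NextSeq500 followed washing, crosslinking with 0.1% formaldehyde, proximity ligation (BsaI/T4 ligase, 1 h, 37 °C) and PCR amplification of pools that had been incubated for 30 min at room temperature with 200 nmole of a random double-stranded 16-mer DNA library in Tris/NaCl/DTT/glycerol buffer. Each pool held DNA-barcoded human transcription factors, expressed in yeast as GST fusions and captured on glutathione beads, plus a tag-only sample. Binding signal is a hexamer's read frequency for a factor divided by its frequency in the tag-only sample.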

The next assay concerns the target T2, ELK1 (Homo sapiens, UniProt P19419 1-428).
T2 sequence: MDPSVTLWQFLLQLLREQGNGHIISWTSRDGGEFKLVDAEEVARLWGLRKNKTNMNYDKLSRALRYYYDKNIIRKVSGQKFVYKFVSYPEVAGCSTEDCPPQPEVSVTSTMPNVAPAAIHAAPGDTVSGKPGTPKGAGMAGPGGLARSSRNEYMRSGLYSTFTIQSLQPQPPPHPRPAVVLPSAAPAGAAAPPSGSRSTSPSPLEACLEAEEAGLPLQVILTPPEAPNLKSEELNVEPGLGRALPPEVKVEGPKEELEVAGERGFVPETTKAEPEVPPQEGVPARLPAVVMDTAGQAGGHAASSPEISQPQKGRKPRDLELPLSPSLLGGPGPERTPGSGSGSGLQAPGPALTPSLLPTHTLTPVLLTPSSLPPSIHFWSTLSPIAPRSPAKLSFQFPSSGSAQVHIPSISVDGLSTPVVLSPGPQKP
The method in brief: as §1

The next assay has as its target T3, GABPA (Homo sapiens, UniProt Q06546 1-454).
T3 sequence: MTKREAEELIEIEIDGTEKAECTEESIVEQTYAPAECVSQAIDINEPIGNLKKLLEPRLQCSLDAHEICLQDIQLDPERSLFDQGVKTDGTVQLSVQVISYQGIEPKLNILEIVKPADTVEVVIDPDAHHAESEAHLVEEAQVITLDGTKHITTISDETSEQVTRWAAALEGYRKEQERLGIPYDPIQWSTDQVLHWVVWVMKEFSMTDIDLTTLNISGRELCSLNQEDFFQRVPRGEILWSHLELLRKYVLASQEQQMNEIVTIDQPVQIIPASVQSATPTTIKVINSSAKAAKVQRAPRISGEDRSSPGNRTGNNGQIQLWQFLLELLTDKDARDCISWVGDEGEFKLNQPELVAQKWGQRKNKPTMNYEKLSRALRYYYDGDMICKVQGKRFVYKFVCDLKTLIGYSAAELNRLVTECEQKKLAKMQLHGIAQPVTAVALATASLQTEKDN
The gist of the method: as §1

In another assay the target is T4, ERG (Homo sapiens, UniProt P11308 1-479).
T4 sequence: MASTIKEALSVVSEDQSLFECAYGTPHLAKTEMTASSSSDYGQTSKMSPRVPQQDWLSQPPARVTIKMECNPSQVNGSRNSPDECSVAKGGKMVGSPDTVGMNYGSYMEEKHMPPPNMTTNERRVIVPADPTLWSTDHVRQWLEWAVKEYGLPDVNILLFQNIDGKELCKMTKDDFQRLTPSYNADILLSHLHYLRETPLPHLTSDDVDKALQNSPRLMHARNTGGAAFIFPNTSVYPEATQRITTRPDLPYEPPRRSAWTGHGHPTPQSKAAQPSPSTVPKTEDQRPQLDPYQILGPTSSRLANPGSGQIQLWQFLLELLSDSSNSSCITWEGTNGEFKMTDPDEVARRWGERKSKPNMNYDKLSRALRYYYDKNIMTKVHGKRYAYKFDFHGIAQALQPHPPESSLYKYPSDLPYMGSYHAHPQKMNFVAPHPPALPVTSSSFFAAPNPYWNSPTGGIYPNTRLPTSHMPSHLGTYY
The method in brief:
as §1

The next assay has as its target ELF1 (Homo sapiens, UniProt P32519 1-619). The method in brief: as §1
For another assay, the target named is T5, EHF (Homo sapiens, UniProt Q9NZC4 1-300).
T5 sequence: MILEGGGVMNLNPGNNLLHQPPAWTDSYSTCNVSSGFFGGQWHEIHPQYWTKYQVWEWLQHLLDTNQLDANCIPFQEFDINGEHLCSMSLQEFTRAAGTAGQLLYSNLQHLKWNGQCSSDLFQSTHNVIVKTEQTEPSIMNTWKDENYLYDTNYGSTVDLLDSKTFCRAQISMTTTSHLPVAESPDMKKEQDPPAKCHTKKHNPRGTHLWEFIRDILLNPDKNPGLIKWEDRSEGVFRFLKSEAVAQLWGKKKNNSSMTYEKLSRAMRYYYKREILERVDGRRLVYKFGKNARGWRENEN
The method in brief: as §1

Another assay addresses SPI1 (Homo sapiens, UniProt P17947 1-270). The method in brief:
as §1

For another assay, the target named is SPIB (Homo sapiens, UniProt Q01892 1-262). The method in brief: as §1
The next assay addresses T6, ELK3 (Homo sapiens, UniProt P41970 1-407).
T6 sequence: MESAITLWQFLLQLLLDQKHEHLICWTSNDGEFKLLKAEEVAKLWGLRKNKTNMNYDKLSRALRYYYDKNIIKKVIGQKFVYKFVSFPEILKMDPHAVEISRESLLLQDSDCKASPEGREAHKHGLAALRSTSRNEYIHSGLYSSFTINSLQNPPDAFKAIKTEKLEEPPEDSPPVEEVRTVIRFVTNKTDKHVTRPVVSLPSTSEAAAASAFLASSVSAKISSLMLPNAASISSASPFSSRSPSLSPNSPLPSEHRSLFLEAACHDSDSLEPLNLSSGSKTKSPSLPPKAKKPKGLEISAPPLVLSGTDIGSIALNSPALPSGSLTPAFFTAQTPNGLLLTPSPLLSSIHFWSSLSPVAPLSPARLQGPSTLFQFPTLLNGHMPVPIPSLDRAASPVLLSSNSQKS
The method in brief: as §1

The next assay concerns the target T7, FEV (Homo sapiens, UniProt Q99581 1-238).
T7 sequence: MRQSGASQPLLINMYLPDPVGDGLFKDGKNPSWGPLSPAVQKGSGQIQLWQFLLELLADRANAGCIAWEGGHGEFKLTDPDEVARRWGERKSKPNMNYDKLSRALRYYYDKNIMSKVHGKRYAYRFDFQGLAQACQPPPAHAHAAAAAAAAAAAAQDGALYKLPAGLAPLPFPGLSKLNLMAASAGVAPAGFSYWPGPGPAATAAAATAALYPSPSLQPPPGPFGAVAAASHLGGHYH
The method in brief: as §1

The next assay concerns the target ETV5 (Homo sapiens, UniProt P41161 1-510). The gist of the method:
as §1

The target of another assay is T8, SPIC (Homo sapiens, UniProt Q8N5J4 1-248).
T8 sequence: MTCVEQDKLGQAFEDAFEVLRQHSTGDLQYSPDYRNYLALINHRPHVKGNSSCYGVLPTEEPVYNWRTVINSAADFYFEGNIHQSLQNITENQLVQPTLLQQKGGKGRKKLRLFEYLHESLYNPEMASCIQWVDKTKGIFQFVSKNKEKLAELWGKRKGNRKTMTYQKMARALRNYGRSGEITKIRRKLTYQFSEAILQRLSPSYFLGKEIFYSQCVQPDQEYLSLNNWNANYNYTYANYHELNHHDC
The method in brief:
as §1

For the next assay, the target named is ELF4 (Homo sapiens, UniProt Q99607 1-663). The method in brief: as §1
The next assay concerns the target ETV1 (Homo sapiens, UniProt P50549 1-477). The method in brief: as §1
Another assay addresses T9, ERF (Homo sapiens, UniProt P50548 1-548).
T9 sequence: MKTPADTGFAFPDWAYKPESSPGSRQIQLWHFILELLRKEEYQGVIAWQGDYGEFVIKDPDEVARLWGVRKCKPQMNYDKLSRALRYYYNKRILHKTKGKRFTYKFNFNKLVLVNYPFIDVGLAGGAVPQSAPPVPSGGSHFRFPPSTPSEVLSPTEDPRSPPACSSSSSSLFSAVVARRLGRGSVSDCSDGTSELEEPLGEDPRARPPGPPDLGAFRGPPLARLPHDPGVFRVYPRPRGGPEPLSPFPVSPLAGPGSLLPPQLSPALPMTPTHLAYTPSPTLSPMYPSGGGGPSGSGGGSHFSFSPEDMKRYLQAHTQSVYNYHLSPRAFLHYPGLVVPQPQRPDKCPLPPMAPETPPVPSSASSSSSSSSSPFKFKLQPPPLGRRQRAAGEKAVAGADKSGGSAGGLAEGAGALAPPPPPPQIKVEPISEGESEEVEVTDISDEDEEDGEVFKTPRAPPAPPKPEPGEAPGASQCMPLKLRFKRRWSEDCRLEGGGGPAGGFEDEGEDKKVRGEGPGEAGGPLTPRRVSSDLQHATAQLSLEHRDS
The gist of the method: as §1

In a further assay the target is T10, ETV3L (Homo sapiens, UniProt Q6ZN32 1-361).
T10 sequence: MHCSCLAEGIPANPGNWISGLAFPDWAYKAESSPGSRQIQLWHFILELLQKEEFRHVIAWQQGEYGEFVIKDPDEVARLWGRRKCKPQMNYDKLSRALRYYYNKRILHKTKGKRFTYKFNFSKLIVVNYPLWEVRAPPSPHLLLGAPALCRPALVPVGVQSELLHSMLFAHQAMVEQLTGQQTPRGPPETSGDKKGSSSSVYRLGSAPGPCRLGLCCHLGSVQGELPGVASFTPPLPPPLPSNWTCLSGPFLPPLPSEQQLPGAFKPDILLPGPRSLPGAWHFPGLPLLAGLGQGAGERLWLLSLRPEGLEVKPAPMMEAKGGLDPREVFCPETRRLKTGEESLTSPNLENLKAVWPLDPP
The gist of the method: as §1

Another assay deals with T11, ETS2 (Homo sapiens, UniProt P15036 1-469).
T11 sequence: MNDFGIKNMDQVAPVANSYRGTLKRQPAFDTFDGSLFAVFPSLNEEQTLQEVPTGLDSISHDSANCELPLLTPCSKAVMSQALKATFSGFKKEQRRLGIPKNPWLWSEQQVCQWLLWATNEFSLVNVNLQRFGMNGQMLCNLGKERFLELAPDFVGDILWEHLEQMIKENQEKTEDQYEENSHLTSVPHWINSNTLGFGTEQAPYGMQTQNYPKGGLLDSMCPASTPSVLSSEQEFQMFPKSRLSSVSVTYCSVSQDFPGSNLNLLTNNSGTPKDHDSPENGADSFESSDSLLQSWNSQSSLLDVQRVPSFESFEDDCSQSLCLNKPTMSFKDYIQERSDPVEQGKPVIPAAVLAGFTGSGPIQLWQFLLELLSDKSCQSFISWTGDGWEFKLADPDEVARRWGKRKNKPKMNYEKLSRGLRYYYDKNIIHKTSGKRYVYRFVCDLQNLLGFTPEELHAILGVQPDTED
The gist of the method: as §1

Another assay has as its target T12, ELF5 (Homo sapiens, UniProt Q9UKW6-2 1-255).
T12 sequence: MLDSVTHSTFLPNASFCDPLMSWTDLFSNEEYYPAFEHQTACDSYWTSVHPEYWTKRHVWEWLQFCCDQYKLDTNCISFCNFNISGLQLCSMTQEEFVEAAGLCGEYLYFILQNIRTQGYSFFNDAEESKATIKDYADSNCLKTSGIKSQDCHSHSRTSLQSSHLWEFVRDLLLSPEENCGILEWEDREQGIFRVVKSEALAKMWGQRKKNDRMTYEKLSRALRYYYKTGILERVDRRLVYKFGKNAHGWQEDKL
The gist of the method:
as §1

A further assay concerns the target T13, ETV3 (Homo sapiens, UniProt P41162-2 1-143).
T13 sequence: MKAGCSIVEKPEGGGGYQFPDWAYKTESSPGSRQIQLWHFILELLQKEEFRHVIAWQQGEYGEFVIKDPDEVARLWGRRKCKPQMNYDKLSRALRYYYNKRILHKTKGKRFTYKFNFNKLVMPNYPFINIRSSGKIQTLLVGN
The method in brief:
as §1

Another assay deals with ETV6 (Homo sapiens, UniProt P41212 1-452). The method in brief:
as §1

Chain of ETV5 (P41161 whole entry): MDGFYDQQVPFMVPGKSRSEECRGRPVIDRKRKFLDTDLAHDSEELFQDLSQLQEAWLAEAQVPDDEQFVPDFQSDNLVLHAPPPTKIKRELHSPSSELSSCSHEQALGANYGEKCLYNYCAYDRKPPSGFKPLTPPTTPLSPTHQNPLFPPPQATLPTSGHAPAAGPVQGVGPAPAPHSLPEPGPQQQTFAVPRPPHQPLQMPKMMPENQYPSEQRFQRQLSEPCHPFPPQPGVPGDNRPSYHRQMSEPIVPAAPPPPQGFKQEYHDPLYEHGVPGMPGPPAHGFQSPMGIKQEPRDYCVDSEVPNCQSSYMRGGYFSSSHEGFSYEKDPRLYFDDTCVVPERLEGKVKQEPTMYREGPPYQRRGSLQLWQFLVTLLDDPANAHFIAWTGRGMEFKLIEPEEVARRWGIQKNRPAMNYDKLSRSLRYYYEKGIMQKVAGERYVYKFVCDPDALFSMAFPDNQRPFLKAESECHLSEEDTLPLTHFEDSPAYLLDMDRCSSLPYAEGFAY
Chain of SPIB (Q01892 whole entry): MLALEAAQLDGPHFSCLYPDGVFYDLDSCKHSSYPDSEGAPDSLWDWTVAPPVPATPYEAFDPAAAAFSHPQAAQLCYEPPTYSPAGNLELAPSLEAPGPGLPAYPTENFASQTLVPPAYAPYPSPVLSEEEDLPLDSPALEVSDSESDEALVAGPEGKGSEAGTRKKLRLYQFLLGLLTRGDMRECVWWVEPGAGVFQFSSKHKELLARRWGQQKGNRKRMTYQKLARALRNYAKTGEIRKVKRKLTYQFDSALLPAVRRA
Chain of ELF4 (Q99607 whole entry): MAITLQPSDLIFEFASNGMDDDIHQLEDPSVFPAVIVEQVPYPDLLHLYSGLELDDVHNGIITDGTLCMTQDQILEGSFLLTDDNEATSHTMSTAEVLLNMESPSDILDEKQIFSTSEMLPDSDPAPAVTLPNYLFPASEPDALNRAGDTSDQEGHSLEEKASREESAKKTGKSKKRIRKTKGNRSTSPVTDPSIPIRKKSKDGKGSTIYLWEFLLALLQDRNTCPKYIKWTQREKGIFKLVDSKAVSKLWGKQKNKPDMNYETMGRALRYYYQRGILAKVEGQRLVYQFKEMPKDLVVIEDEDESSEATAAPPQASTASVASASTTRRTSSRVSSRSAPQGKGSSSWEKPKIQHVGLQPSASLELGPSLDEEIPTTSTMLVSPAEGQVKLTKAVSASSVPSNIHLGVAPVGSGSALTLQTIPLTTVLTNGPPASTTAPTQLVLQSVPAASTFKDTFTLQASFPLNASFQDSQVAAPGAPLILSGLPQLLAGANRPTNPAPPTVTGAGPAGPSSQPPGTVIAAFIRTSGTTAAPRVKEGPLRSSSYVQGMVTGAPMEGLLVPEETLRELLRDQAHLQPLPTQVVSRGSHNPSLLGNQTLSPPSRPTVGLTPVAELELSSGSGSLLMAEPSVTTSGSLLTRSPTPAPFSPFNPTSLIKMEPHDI
Chain of ETV1 (P50549 whole entry): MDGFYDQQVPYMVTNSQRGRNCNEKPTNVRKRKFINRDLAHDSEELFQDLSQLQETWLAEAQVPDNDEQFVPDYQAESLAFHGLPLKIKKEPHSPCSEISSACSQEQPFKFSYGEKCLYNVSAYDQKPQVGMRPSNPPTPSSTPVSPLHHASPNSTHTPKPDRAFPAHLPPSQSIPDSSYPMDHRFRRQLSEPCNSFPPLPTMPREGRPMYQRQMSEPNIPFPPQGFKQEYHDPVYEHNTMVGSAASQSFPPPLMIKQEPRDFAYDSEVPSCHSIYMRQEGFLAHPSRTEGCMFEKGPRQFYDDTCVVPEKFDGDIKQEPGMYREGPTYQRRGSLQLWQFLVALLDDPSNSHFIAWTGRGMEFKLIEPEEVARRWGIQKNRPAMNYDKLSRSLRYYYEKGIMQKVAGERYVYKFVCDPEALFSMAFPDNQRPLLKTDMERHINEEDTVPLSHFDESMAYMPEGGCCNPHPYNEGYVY
Chain of ELF1 (P32519 whole entry): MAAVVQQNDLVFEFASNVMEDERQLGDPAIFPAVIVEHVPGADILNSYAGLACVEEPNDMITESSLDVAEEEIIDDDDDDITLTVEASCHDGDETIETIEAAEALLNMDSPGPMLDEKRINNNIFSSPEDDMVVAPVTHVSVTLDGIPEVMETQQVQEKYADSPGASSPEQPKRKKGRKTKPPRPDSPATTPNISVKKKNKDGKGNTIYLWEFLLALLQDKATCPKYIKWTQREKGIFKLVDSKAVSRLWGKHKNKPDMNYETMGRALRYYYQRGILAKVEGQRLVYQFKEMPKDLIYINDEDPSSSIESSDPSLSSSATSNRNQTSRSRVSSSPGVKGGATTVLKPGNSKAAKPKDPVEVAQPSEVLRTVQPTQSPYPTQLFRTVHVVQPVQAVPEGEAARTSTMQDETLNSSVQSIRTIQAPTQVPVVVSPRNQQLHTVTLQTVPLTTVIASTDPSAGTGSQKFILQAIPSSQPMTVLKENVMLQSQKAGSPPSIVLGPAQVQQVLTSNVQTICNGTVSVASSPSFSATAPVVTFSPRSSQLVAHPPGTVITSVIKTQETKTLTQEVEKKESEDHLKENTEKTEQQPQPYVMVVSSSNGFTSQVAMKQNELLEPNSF
Chain of ETV6 (P41212 whole entry): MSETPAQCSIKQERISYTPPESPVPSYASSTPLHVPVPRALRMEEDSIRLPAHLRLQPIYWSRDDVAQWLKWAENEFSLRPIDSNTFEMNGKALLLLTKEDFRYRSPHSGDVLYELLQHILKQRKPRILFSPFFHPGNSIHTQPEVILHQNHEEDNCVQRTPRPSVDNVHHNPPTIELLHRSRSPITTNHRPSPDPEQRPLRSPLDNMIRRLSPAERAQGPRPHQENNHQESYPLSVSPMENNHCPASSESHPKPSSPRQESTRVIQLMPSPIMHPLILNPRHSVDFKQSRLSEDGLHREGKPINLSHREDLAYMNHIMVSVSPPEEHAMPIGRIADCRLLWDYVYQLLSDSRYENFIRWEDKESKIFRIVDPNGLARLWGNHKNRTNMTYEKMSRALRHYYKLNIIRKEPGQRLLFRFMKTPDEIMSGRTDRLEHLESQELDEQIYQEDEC

For the sequence ACATGG, the binding signal was 1.17 fold enrichment (6-mer frequency, TF over GST control) in the assay with FLI1; 1.13 fold enrichment (6-mer frequency, TF over GST control) in the assay with ELK1; 1.15 fold enrichment (6-mer frequency, TF over GST control) with GABPA; 1.16 fold enrichment (6-mer frequency, TF over GST control) with ERG; 1.15 fold enrichment (6-mer frequency, TF over GST control) in the assay with ELF1; 1.1 fold enrichment (6-mer frequency, TF over GST control) with EHF. Further, the binding signal is 1.14 fold enrichment (6-mer frequency, TF over GST control) in the assay with SPI1; 1.04 fold enrichment (6-mer frequency, TF over GST control) in the assay with SPIB; 1.09 fold enrichment (6-mer frequency, TF over GST control) with ELK3; 1.04 fold enrichment (6-mer frequency, TF over GST control) in the assay with FEV; 1.1 fold enrichment (6-mer frequency, TF over GST control) in the assay with ETV5; 1.18 fold enrichment (6-mer frequency, TF over GST control) with SPIC. For the same sequence, the binding signal with ELF4 was 1.21 fold enrichment (6-mer frequency, TF over GST control); in the assay with ETV1, 1.14 fold enrichment (6-mer frequency, TF over GST control); in the assay with ERF, 1.14 fold enrichment (6-mer frequency, TF over GST control); with ETV3L, 1.19 fold enrichment (6-mer frequency, TF over GST control); with ETS2 it was 1.14 fold enrichment (6-mer frequency, TF over GST control); with ELF5 it was 1.1 fold enrichment (6-mer frequency, TF over GST control). For the same sequence, the binding signal is 1.13 fold enrichment (6-mer frequency, TF over GST control) with ETV3 and 1.14 fold enrichment (6-mer frequency, TF over GST control) in the assay with ETV6.
